ERAP1 inh = blocks human ERAP1 aminopeptidase activity; inhibition, % at 10.7 µM; AID 652197; recombinant ERAP1, Leu-AMC fluorescence, 60 min; Q9NZ08; hit rate 0.15% among 340,000;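 active means mean replicate inhibition of at least 30%, or all replicates individually reaching that 30% level; inactive means mean below 30% and not every replicate reaching it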;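 further: 0% = neutral control wells and 100% = L-leucinethiol positive control wells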
Target sequence (Q9NZ08 whole entry, looked up): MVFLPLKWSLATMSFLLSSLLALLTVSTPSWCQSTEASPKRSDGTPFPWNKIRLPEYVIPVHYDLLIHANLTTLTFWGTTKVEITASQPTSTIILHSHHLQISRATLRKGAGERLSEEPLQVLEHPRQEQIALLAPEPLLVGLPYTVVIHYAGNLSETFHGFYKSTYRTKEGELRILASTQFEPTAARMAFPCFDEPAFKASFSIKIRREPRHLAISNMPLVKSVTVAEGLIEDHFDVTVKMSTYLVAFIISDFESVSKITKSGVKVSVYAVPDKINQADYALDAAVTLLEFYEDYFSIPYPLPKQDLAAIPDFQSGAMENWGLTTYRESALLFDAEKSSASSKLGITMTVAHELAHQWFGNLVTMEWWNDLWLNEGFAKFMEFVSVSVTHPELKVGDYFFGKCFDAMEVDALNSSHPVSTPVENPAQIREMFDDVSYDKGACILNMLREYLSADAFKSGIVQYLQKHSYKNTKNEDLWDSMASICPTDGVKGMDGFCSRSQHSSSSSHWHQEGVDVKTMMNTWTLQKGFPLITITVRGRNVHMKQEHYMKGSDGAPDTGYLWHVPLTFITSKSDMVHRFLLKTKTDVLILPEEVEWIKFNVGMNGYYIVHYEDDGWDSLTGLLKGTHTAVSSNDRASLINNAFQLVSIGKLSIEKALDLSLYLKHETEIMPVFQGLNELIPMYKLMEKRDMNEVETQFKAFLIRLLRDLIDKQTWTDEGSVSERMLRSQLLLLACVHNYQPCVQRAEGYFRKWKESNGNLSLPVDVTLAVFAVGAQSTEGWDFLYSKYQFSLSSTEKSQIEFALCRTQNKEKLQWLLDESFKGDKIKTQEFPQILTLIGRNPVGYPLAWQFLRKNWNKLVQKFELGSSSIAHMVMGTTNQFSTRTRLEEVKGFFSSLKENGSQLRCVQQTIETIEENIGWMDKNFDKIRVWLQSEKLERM
CFTR F508del cor = correctors of CFTR F508del function in bronchial epithelial cells. activity (quench increase), % at 7.58 µM. CFBE cells, YFP halide quenching; stimulated with forskolin plus potentiator P3; % fluorescence drop versus neutral controls. hit rate 0.36% among 350,000;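 active means mean added fluorescence quench of at least 8% versus neutral control, with both replicates also reaching 8%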;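 further: cells transiently co-express mutant CFTR-F508del with the halide-sensitive YFP; corrector assay measuring rescue of mutant channel to the surface after 24 h compound exposure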
ARNT TACC3 PPI = disruptors of human ARNT/TACC3 interaction; inhibition, % at 9.99 µM; hit rate 0.66% among 390,000; AlphaScreen His-ARNT PAS-B/GST-TACC3 binding, luminescence; TACC3 fragment carries E629A point mutation;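 active means mean inhibition of replicates at least 50% and at least half of replicates each reaching 50%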;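 further: 0% = complete ARNT plus TACC3 wells and 100% = ARNT alone without TACC3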
rRNA inh HTS = inhibits bacterial ribosomal RNA function over humanized ribosomes; E. coli WT GFP vs humanized-ribosome RFP mutants, fluorescence, 24 h; stronger effect = lower value; DMSO median 0, no signal -100; GFP signal change (wild-type ribosome), % (concentration not given with the values); hit rate 1.6% among 350,000; AID 720706;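 active means significant combined selectivity score with lowered wild-type GFP, culture density cut under 30%, mutant RFP and density less affected; inactive means any of these conditions unmet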
PvdQ acylase = P. aeruginosa PvdQ acylase inhibition. purified PvdQ acylase, fluorescence plate reader. inhibition, % at 10 µM. hit rate 0.063% among 340,000; in the data active means inhibition above about 30%, passing the limit was not always enough;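 further: 0% = vehicle neutral wells and 100% = reference inhibitor wells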
The depositor's hits bear a star; / = not tested or not shown. Most compounds without a hit are left out; they make up all but 2.1% or so of the library.

SMILES	ERAP1 inh	CFTR F508del cor	ARNT TACC3 PPI	rRNA inh HTS	PvdQ acylase
CC(C)CC(=O)NC(=S)NNC(=O)c1ccc(NC(=O)C2CCCCC2)cc1	/	/	68*	/	4
O=C(C[C@@H]1CC[C@@H](NC(=O)c2ccccn2)[C@H](CO)O1)NCc1cccc(F)c1	-1	-4	2	5	/
CCCCC[C@@H](/C=C/C1C(=O)C=C[C@H]1C/C=C\CCCC(=O)OC)OC(C)=O (stereo not given in full)	0	-1	5	-23*	-18
O=C(COC(=O)c1ccccc1)NCCC1=CCCCC1	-3	-2	-2	-28*	-1
C/C(=N\NC(=O)CSc1nc2ccccc2s1)c1cccnc1	1	0	-1	-21*	-22
C[C@@H]1CN([C@H](C)CO)C(=O)c2cc(N(C)C)ccc2O[C@@H](C)CCCCO[C@@H]1CN(C)C(=O)Nc1ccc(F)cc1	1	-2	4	-1	/
Nc1nc(=S)ss1	-1	-6	10	-13*	2
COc1ccc(S(=O)(=O)Nc2ccc3c(c2)C(=O)N([C@@H](C)CO)C[C@@H](C)[C@H](CN(C)C(=O)Nc2ccc(C(F)(F)F)cc2)O3)cc1	-3	-2	1	-8	/
C[C@H](CO)N1C[C@H](C)[C@H](CN(C)C(=O)C2CC2)Oc2cc(-c3cncnc3)ccc2S1(=O)=O	/	-1	/	-3	/
O=C(/C=C/c1ccccc1Cl)N(Cc1cccs1)C1CCS(=O)(=O)C1 (stereo not given)	7	-2	-1	-35*	-7
O=C(c1cccs1)N1CCCc2ccccc21	0	-2	1	-24*	-5
Fc1ccc(N2CCN(c3nc(CN4CCOCC4)nc4scc(-c5ccccc5)c34)CC2)cc1	4	1	/	-25*	-4
Cc1noc(C)c1NC(=O)Nc1ccc2c(c1)C(=O)N([C@H](C)CO)C[C@@H](C)[C@H](CN(C)C)O2	1	1	-3	4	/
CCCn1nc(C(=O)Nc2nc(-c3ccccn3)cs2)c2ccccc2c1=O	0	6	50*	/	4
COC(=O)c1cn(C(=O)c2ccccc2Cl)c2ccccc12	-3	3	-4	-11	-4
COc1ccc(C(C#N)=C2C=C(Cl)C(=NO)C=C2Cl)cc1	0	0	/	-19*	/
COc1ccc(NC(=S)Nc2cccc3cnccc23)cc1	/	/	15*	/	-4
C[C@@H]1CN([C@H](C)CO)C(=O)c2cccc(NS(C)(=O)=O)c2O[C@H]1CN(C)S(=O)(=O)c1cccs1	0	-1	-1	2	/
CCOC(=O)/C(N=Nc1c(C)n(C)n(-c2ccccc2)c1=O)=C(\C)O	/	/	72*	/	-8
CCOC(=O)N1CCN(C(=O)CCN2C(=O)/C(=C\c3ccccc3OC)SC2=S)CC1	/	/	2	/	-1
COc1cc2c(cc1OC)C(c1cccs1)N(C(=O)C(C)C)CC2 (stereo not given)	/	/	-2	/	-5
COc1ccc(C(C#N)c2ccc(Cl)nn2)cc1 (stereo not given)	2	-1	/	19	46*
COc1ccc(NC(=O)C(CC(=O)O)Cc2ccc(Cl)cc2)cc1 (stereo not given)	-1	8.9*	7	11	-8
Cc1cccc(N2C(=O)CN(Cc3ccccc3)C2=S)c1	2	4	3	-14*	-15
O=C1/C(=C/c2cccc([N+](=O)[O-])c2)Oc2cc(O)ccc21	-6	-1	-15	16	41*
SMILES	ERAP1 inh	CFTR F508del cor	ARNT TACC3 PPI	rRNA inh HTS	PvdQ acylase
CCC(C)N(C(=O)Cn1c(Cl)nc2c1c(=O)n(C)c(=O)n2C)C1CCS(=O)(=O)C1 (stereo not given)	-1	-2	-6	1	1
O=C(c1cc(-c2ccccc2)on1)N1CCCC1	/	/	-5	/	18
Cc1cccc(NC(=O)CSc2cccc3cccnc23)c1	-2	-1	57*	-11	3
Oc1ccc(-c2csc(Nc3ncccn3)n2)c(O)c1	3	5	2	-10	-14
COc1ccccc1CCC(=O)Nc1ccc2c(c1)c(=O)n(C)n2Cc1ccc(F)cc1	2	3	/	1	/
Cc1noc(C)c1S(=O)(=O)N(C)C[C@@H]1OCCCC[C@@H](C)Oc2ccc(NS(=O)(=O)c3ccccc3)cc2C(=O)N([C@@H](C)CO)C[C@@H]1C	0	-1	/	1	/
Cc1[nH]nc2c1C(c1ccc(OC(=O)c3ccco3)cc1)C(C#N)=C(N)O2 (stereo not given)	/	/	9	/	-12
O=C(CN(c1cccc(Cl)c1)S(=O)(=O)c1ccc(Cl)cc1)NCc1ccccn1	-8	-1	47*	/	4
Fc1cc(Br)ccc1NC(=S)NCCc1ccccc1	-2	2	-20	-50*	-20
CCCc1sc(N/N=C/c2ccccn2)nc1-c1ccc(Br)cc1	0	-1	33*	4	-10
CCNC(=O)C[C@H]1CC[C@H]2[C@H](COc3ccc(NC(=O)Nc4ccc(Cl)cc4)cc3C(=O)N2C)O1	-1	-1	-1	1	/
CCS(=O)(=O)N[C@@H]1CC[C@@H](CC(=O)NC2Cc3ccccc3C2)O[C@@H]1CO	-1	1	6	-2	/
O=C(COc1ccccc1/C=C1/NC(=O)NC1=O)Nc1ccccc1	21	2	5	-26*	-13
Cc1ccccc1C(=O)NNC(=S)NC(=O)c1cccnc1	2	1	18	-24	-3
CCN(CC)Cc1c(O)ccc2cc(-c3nc4ccccc4n3C)c(=O)oc12	91*	-3	-21	6	-1
C/C(=N\NC(=O)COc1ccccc1-c1ccccc1)c1ccc(O)cc1O	-1	4	0	-25	-12
CCOC(=O)c1nnn(CC(=O)NC(=O)Nc2ccccc2)c1C(=O)OCC	/	3	-9	10	5
O=C1/C(=C/c2ccc(O)cc2)SC(=S)N1CC1CCCO1 (stereo not given)	-4	0	4	-24*	-14
O=C(Nc1nc2ccccc2s1)c1cc(-c2ccccc2)nn1-c1ccccc1	0	6	-11	19	-6
CCCCc1ccc(Nc2ncccc2C#N)cc1	/	/	-16	/	19
CCC(=O)N(C)C[C@H]1Oc2cc(Br)ccc2S(=O)(=O)N([C@H](C)CO)C[C@H]1C	-3	0	-5	-3	/
